Laboratory results as given in PubChem BioAssay (NCATS).
“And” between values parts separate entries of the source, which are not always exact repeats. Equal values may be shown once. Results filed as inconclusive are left out. A call without a number means that no potency is given here. The source made the active and inactive calls. Calls follow the shape of the full dose curve.

Legend:
[1] = Primary qHTS for Huh7 cytotoxicity: counterscreen for inhibitors of MERS-S pseudotyped particle cell entry (AID 1479147); conditions: cell viability read-out; series mostly up to 57.1 µM
[2] = Primary qHTS for inhibitors of MERS-S pseudo-typed particle cell entry (AID 1479149); conditions: MERS-S pseudotyped particle entry, luciferase; series mostly up to 57.1 µM; also: nearly all actives have a fitted effect of over 60% in size
[3] = Primary qHTS for Vero E6 cytotoxicity: counterscreen for inhibitors of SARS-S pseudo-typed particle cell entry (AID 1479150); conditions: cell viability; series mostly up to 57.1 µM
[4] = Cytotoxicity counterscreen for inhibitors of SARS-CoV-2 cell entry (AID 1645845); conditions: cell viability (SARS-CoV-2 entry assay cells); series mostly up to 57.1 µM; also: nearly all actives have a fitted effect of over 50% in size
Outline: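 Counterscreen run in the same HEK293-ACE2 line as the pseudotyped-particle entry assay, without particles. Viability after 48 h at 37 C was read as ATP luminescence, scaled between cell-containing and cell-free wells.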

[5] = Primary qHTS to identify inhibitors of SARS-CoV-2 cell entry (AID 1645846); conditions: SARS-CoV-2 pseudovirus cell entry assay, luminescence; activity change, negative = inhibition: at 57.1 µM (top of the series) unless noted; series mostly up to 57.1 µM; also: nearly all actives have a fitted effect of over 45% in size
Outline: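 HEK293 cells stably expressing human ACE2, pre-treated 1 h with compound, then infected with MLV particles pseudotyped with Wuhan-Hu-1 spike (C-terminal 19-aa truncation). Luciferase luminescence after 48 h at 37 °C, normalised to spike PP and bald PP.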

Structure (SMILES) | Potency [1] | Potency [2] | Potency [3] | Potency [4] | Potency [5] | activity change, negative = inhibition [5]
CC(=O)N[C@@H](CS)C(=O)O | inactive | inactive | inactive | inactive | inactive | –
Nc1nc(F)nc2c1ncn2[C@@H]1O[C@H](CO)[C@@H](O)[C@@H]1O | inactive | inactive | inactive | inactive | – | 3.89% and -17.8%
CN(C)/N=N/c1nc[nH]c1C(N)=O | inactive | inactive | inactive | inactive | inactive | –
CN(C)c1ccc(O)c2c1C[C@H]1C[C@H]3[C@H](N(C)C)C(=O)C(C(N)=O)=C(O)[C@@]3(O)C(=O)C1=C2O | inactive | inactive | inactive | inactive | – | -8.61%
O=C1N=C(O)CN1/N=C/c1ccc(-c2ccc([N+](=O)[O-])cc2)o1 | inactive | inactive | inactive | inactive | inactive | –
COc1ccc([C@@H]2Sc3ccccc3N(CCN(C)C)C(=O)[C@@H]2OC(C)=O)cc1 | inactive | inactive | inactive | inactive | – | -17.1% and -9.97%
O[C@@H]1CO[C@H]2[C@@H]1OC[C@@H]2O | inactive | inactive | inactive | inactive | inactive | –
Cc1ccc(C(=O)c2cc(O)c(O)c([N+](=O)[O-])c2)cc1 | inactive | inactive | inactive | inactive | – | -19.3%
Cc1cccc(C)c1OCC(C)N (stereo not given) | inactive | inactive | inactive | inactive | – | -0.301%
CCCCC1=NC2(CCCC2)C(=O)N1Cc1ccc(-c2ccccc2-c2nn[nH]n2)cc1 | inactive | inactive | inactive | inactive | inactive | –
Cc1cc2c(s1)Nc1ccccc1N=C2N1CCN(C)CC1 | inactive | inactive | inactive | inactive | – | -19.8%
NCCC(O)(P(=O)(O)O)P(=O)(O)O | inactive | inactive | inactive | inactive | inactive | –
CC(=O)Nc1nnc(S(N)(=O)=O)s1 | inactive | inactive | inactive | inactive | – | 1.7%
CN/C(=C\[N+](=O)[O-])NCCSCc1ccc(CN(C)C)o1 | inactive | inactive | inactive | inactive | inactive | –
CCCNC(=O)NS(=O)(=O)c1ccc(Cl)cc1 | inactive | inactive | inactive | inactive | inactive | –
CC1(C)O[C@@H]2[C@@H](CO[C@@]3(COS(N)(=O)=O)OC(C)(C)O[C@@H]23)O1 | inactive | inactive | inactive | inactive | – | -8%

Structure (SMILES) | Potency [1] | Potency [2] | Potency [3] | Potency [4] | Potency [5] | activity change, negative = inhibition [5]
CCCCOCCOCCOCc1cc2c(cc1CCC)OCO2 | inactive | inactive | inactive | inactive | – | -2.81%
COc1cc2nc(N3CCN(C(=O)C4CCCO4)CC3)nc(N)c2cc1OC (stereo not given) | inactive | inactive | inactive | inactive | – | -6.28%
COc1cc2c(cc1OC)[C@@H]1CC(=O)[C@@H](CC(C)C)CN1CC2 | inactive | inactive | inactive | inactive | inactive | –
CC(C)(O)c1ccccc1CC[C@@H](SCC1(CC(=O)O)CC1)c1cccc(/C=C/c2ccc3ccc(Cl)cc3n2)c1 | inactive | inactive | inactive | inactive | inactive | –
Nc1cccc2c1CN(C1CCC(=O)NC1=O)C2=O (stereo not given) | inactive | inactive | inactive | inactive | inactive | –
COc1nc(N)nc2c1ncn2[C@@H]1O[C@H](CO)[C@@H](O)[C@@H]1O | inactive | inactive | inactive | inactive | inactive | –
CCOC(=O)Nc1ccc2c(c1)N(C(=O)CCN1CCOCC1)c1ccccc1S2 | inactive | inactive | inactive | inactive | – | -15.7%
CCOC(=O)[C@H](CCc1ccccc1)N[C@@H](C)C(=O)N1[C@H](C(=O)O)C[C@@H]2CCC[C@@H]21 | inactive | inactive | inactive | inactive | inactive | –
Cc1cn[nH]c1 | inactive | inactive | inactive | inactive | – | 4.3%
O=C1NC(c2ccccc2)(c2ccccc2)C(=O)N1COP(=O)(O)O | inactive | inactive | inactive | inactive | – | -4.89%
CCn1cc(C(=O)O)c(=O)c2ccc(C)nc21 | inactive | inactive | inactive | inactive | inactive | –
Clc1ccc(C(c2ccccc2Cl)C(Cl)Cl)cc1 (stereo not given) | inactive | inactive | inactive | inactive | – | -40.6%
Oc1cn2c(n1)Nc1ccc(Cl)c(Cl)c1C2 | inactive | inactive | inactive | inactive | inactive | –
NC(=Nc1ccccc1)Nc1ccccc1 | inactive | inactive | inactive | inactive | – | 1.43%
C[N+]1(C)CCC(OC(=O)C(O)(c2ccccc2)C2CCCC2)C1 (stereo not given) | inactive | inactive | inactive | inactive | inactive | –
